Each structure is given as a SMILES string. The panel holds about 83,000 compounds, 20% with a hit somewhere; the sample as a whole holds those more often.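 48-hour exposure, single concentration, 96-well plates; percent growth endpoint where 0 means no net growth. Active: below 10.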 Calls of active or inactive are those of the source.

This assay concerns NCI-H226 lung. The experiment in a line: NCI-60 one-dose screen, 48 h (100 = growth as untreated, 0 = no growth, -100 = all killed). The settings on record: 10 µM unless noted. On the procedure: Growth inhibition of the NCI-H226 human Non-Small Cell Lung tumor cell line is measured as a screen for anti-cancer activity. Cells are grown in 96 well plates and exposed to the test compound for 48 hours. Compounds are tested at a single concentration, which is 10^-5 M for most compounds. The reported endpoint is percent growth (GI% or GIPRCNT), where numbers from 0 - 100% represent growth inhibition, and numbers from -100% - 0 represent cell death. For example, a value of 40 represents 60% growth inhibition. A value of 0 means no net growth occurred over the course of the experiment. A value of -40 indicates 40% of cells at the beginning of the experiment died by the end of the experiment. A value of -100 means all cells are dead at the end of the experiment.
NCI-60 Human Tumor Cell Lines Screen was performed using the standard one-dose NCI protocol, which is described in more detail at https://dtp.cancer.gov/discovery_development/nci-60/default.htm.
Compounds with GIPRCNT values below 10 were considered active. Activity score was based on GIPRCNT using the following formula: […]
Score is 0 for GIPRCNT values of 100 or above, 50 for GIPRCNT values of 0, and 100 for GIPRCNT values of -100.
For the compound `c1ccc2cc(Cn3cc(CSc4nc5ccccc5s4)nn3)ccc2c1`, the growth was 83.8% (inactive).

Take `C=CN(C(=O)N1CCN(c2cc3c(cc2F)c(=O)c(C(=O)O)cn3C2CC2)CC1)c1nc(-c2ccc(Cl)cc2)cs1`: the growth was 87.9% (inactive).

`CCOC(=O)CNC1=C(Cl)C(=O)N(Cc2ccc(Cl)cc2)C1=O`: the growth is 99.7% (inactive).

With `COc1ccc(C2[C@@H](Cl)C(=O)N2c2cc(OC)c(OC)c(OC)c2)cc1Cl` (stereo not given in full), the growth is 59.8% (inactive).

Turning to `COc1ccc2c(c1)oc1c(C)c3c(c(C)c12)C(=O)N(CCOS(C)(=O)=O)C3=O`, the growth is 106% (inactive).

For `COc1cc(O)c2c(=O)c3c(CC=C(C)C)cc(OC)c(O)c3oc2c1`, the growth is 78.7% (inactive).

As for `Cc1ccc2nc(-c3ccc(C(=O)N/N=C/c4ccc([N+](=O)[O-])cc4)cc3)[nH]c2c1`, the growth was 104% (inactive).

`O=C(/C=C/c1ccco1)Nc1ncc(Cc2cc(Cl)ccc2Cl)s1`: the growth is 39.4% (inactive).

With `COc1ccc(/C=C/C(c2cc(OC)c(OC)c(OC)c2)n2cncn2)cc1O` (stereo not given), the growth is 62.2% (inactive).

For the compound `CN(C)CCC(=O)C1CC1`, the growth is 102% (inactive).

In the case of `CCOC(=O)C/C(=N\Nc1cc(=O)[nH]c2ccc(OC)cc12)C(=O)OCC`, the growth was 97.6% (inactive).

On to `C=C1SC(=Nc2ccccc2Cl)N(C(=O)c2sc3ccccc3c2Cl)C1(C)C`, for which the growth was 77.1% (inactive).

With `COC(=O)c1sccc1-c1cc(O)c(C(=O)Nc2ccccc2)s1`, the growth was 90.9% (inactive).

With `CC(=O)Nc1sc2c(c1-c1nc3ccccc3s1)CNC2`, the growth was 26% (inactive).

As to `C/C(=C(\c1ccc(OCCN2CCCCCC2)cc1)c1ccc(OC(=O)c2ccccc2)cc1)c1ccc(Cl)cc1`, the growth is 87.5% (inactive).

In the case of `O=C(/C=C/C12c3ccccc3C(c3ccccc31)C1C(=O)NC(=O)C12)c1ccc(Cl)cc1Cl` (stereo not given), the growth was 78.7% (inactive).

In the case of `C#CCOc1ccc2nc(CCl)c(Cl)c(Nc3cccc(C(F)(F)F)c3)c2c1`, the growth was 84.7% (inactive).

`C[C@@H]1NC(=O)[C@H](Cc2ccccc2)N(Cc2cccnc2)C1=O`: the growth is 90.4% (inactive).

In the case of `COc1ccc2c(c1)CC[C@@H]1[C@@H]2CC[C@]2(C)C3C(=CC(COC(C)=O)C4C(=O)N(c5ccc(Cl)cc5)C(=O)C43)C[C@@H]12` (stereo not given in full), the growth is 97.3% (inactive).

With `COc1ccc(C/C(C)=C(\c2ccc(O)cc2)c2ccc(OCCN3CCCCC3)cc2)cc1`, the growth was 103% (inactive).

Consider `O=C(CN1C(=O)S/C(=C\C(Cl)=C\c2ccccc2)C1=O)NC1CCS(=O)(=O)C1` (stereo not given), for which the growth was 77.3% (inactive).

In the case of `CN(C)CCCNC(=O)c1cncnc1Nc1ccc2c(ccn2Cc2cccc(F)c2)c1`, the growth was 99.4% (inactive).

Regarding `CCN1CCN(CCNc2nccc(-c3c(-c4ccc(F)c(O)c4)nc4occn34)n2)S1(=O)=O`, the growth is 6.71% (active).

Regarding `C=C1C(=O)O[C@H]2[C@H]1CC/C(CNC(=O)Cc1c[nH]c3ccccc13)=C\CC[C@@]1(C)O[C@@H]21`, the growth is -45.8% (active).

Take `O=S(=O)(NCCNc1nccc(-c2c(-c3ccc(F)c(O)c3)nc3sccn23)n1)c1ccc(Cl)cc1`: the growth was 24.2% (inactive).

For `C/C(=N\Nc1ccccc1)c1ccc(NC2=CC(=O)c3ccccc3C2=O)cc1`, the growth is 80.8% (inactive).

On to `CCOC(=O)C1=C(CCl)N(C)C(=O)NC1c1ccc2c(c1)OCO2` (stereo not given), for which the growth is 77% (inactive).

For the compound `COc1ccc2c(O)c(/C=C3\N=Nc4ncccc43)oc2c1C[C@@H]1CCNC[C@H]1F`, the growth was -4.38% (active).

For `ClC(Cl)c1nc(-c2ccccc2)n2nc(-c3ccccc3)cc2n1`, the growth is 86.9% (inactive).

In the case of `O=C1CCC(C(=O)N/N=C/c2cc(F)ccc2F)N1` (stereo not given), the growth is 99.2% (inactive).

As for `O=C(O)c1cn(C2CC2)c2cc(N3CCN(C(=O)N4CCOCC4)CC3)c(F)cc2c1=O`, the growth was 99.3% (inactive).

`COc1cc(C=C2C(=O)NC(=S)NC2=O)cc(CN2CCCC2)c1O`: the growth was 103% (inactive).

As to `CN(C)Cc1cc(C(C)(C)C)cc(Br)c1O`, the growth was 101% (inactive).

Take `CC(C)Cc1nc(Nc2ccccc2)[nH]c(=O)c1C#N`: the growth was 58.1% (inactive).

Consider `Nc1nc(C(=O)N/N=C/c2ccc(F)cc2)nn1-c1ccc(S(N)(=O)=O)cc1`, for which the growth was 99% (inactive).

Consider `COc1cc(/C=C/c2cn[nH]c2-c2ccc(C)cc2)cc(OC)c1OC`, for which the growth was 65.4% (inactive).

Turning to `Cc1cccc(N2C(=O)/C(=C/C(Cl)=C/c3ccc([N+](=O)[O-])cc3)SC2=S)c1C`, the growth was -38.1% (active).

`c1cc(OCCN2CCCCC2)ccc1CNc1ccc2nc(CCC3CCCCC3)[nH]c2c1`: the growth was 36.2% (inactive).

Turning to `COCCn1cc(-c2nc(-c3cn(CCOC)c4ncccc34)cs2)c2cc(F)ccc21`, the growth is 75.4% (inactive).

On to `CN(C)c1ccc(/C=C2\C=C(c3nc4ccccc4s3)OC2=O)cc1`, for which the growth is 82.2% (inactive).

These data come from PubChem BioAssay (NCI).
